# Data from publication PMC11062922 (Nature Chemical Biology, 2023).
# Like-named read-outs stand apart in the source and are kept apart here.
# Experiments:
# AAK1 = conditions: read-out: apparent Kd, n = 1
# AURKA = conditions: read-out: apparent Kd, n = 1
# [1] = compound concentrations:100 nM and 1000 nM (sheet 'Lestaurtinib' of Supplementary Table 1),run:Lestaurtinib_02339_R2,Plate:MR001
# [2] = compound concentrations:100 nM and 1000 nM (sheet 'Lestaurtinib' of Supplementary Table 1),run:Lestaurtinib_02339_R3,Plate:MR001
# [3] = compound concentrations:100 nM and 1000 nM (sheet 'Lestaurtinib' of Supplementary Table 1),run:Lestaurtinib_02367_R1,Plate:MR003
# [4] = compound concentrations:100 nM and 1000 nM (sheet 'Lestaurtinib' of Supplementary Table 1),run:Lestaurtinib_02367_R2,Plate:MR003
# [5] = compound concentrations:100 nM and 1000 nM (sheet 'Lestaurtinib' of Supplementary Table 1),run:Lestaurtinib_02367_R3,Plate:MR003
# [6] = compound concentrations:100 nM and 1000 nM (sheet 'Lestaurtinib' of Supplementary Table 1),run:Lestaurtinib_02381_R3,Plate:MR004
# [7] = compound concentrations:100 nM and 1000 nM (sheet 'Lestaurtinib' of Supplementary Table 1),run:Lestaurtinib_02407_R1,Plate:MR005
# [8] = compound concentrations:100 nM and 1000 nM (sheet 'Lestaurtinib' of Supplementary Table 1),run:Lestaurtinib_02407_R2,Plate:MR005
# [9] = compound concentrations:100 nM and 1000 nM (sheet 'Lestaurtinib' of Supplementary Table 1),run:Lestaurtinib_02407_R3,Plate:MR005
# [10] = compound concentrations:100 nM and 1000 nM (sheet 'Lestaurtinib' of Supplementary Table 1),run:Lestaurtinib_02422_R2,Plate:MR006
# [11] = compound concentrations:100 nM and 1000 nM (sheet 'Lestaurtinib' of Supplementary Table 1),run:Lestaurtinib_02437_R2,Plate:MR007
# [12] = compound concentrations:100 nM and 1000 nM (sheet 'Lestaurtinib' of Supplementary Table 1),run:Lestaurtinib_02438_R1,Plate:MR008
substance,measurement,setting,value
Lestaurtinib,potency estimated from few doses,AAK1; [1],85.5 nM
same,potency estimated from few doses,AAK1; [2],53.3 nM
same,potency estimated from few doses,"AAK1; compound concentrations:100 nM and 1000 nM (sheet 'Lestaurtinib' of Supplementary Table 1),run:Lestaurtinib_02364_R3,Plate:MR002",69.8 nM
same,potency estimated from few doses,AAK1; [3],65.4 nM
same,potency estimated from few doses,AAK1; [4],78.3 nM
same,potency estimated from few doses,AAK1; [5],77.2 nM
same,potency estimated from few doses,"AAK1; compound concentrations:100 nM and 1000 nM (sheet 'Lestaurtinib' of Supplementary Table 1),run:Lestaurtinib_02381_R1,Plate:MR004",66.8 nM
same,potency estimated from few doses,AAK1; [6],45.5 nM
same,potency estimated from few doses,AAK1; [7],63.9 nM
same,potency estimated from few doses,AAK1; [8],53.3 nM
same,potency estimated from few doses,AAK1; [9],73.1 nM
same,potency estimated from few doses,AAK1; [10],18.9 nM
same,potency estimated from few doses,"AAK1; compound concentrations:100 nM and 1000 nM (sheet 'Lestaurtinib' of Supplementary Table 1),run:Lestaurtinib_02422_R3,Plate:MR006",72.2 nM
same,potency estimated from few doses,AAK1; [11],69.6 nM
same,potency estimated from few doses,AAK1; [12],74.4 nM
same,potency estimated from few doses,"AAK1; compound concentrations:100 nM and 1000 nM (sheet 'Lestaurtinib' of Supplementary Table 1),run:Lestaurtinib_02438_R2,Plate:MR008",72.4 nM
same,potency estimated from few doses,"AAK1; compound concentrations:100 nM and 1000 nM (sheet 'Lestaurtinib' of Supplementary Table 1),run:Lestaurtinib_02443_R1,Plate:MR009",59.8 nM
same,potency estimated from few doses,"AAK1; compound concentrations:100 nM and 1000 nM (sheet 'Lestaurtinib' of Supplementary Table 1),run:Lestaurtinib_02443_R2,Plate:MR009",72.4 nM
same,potency estimated from few doses,"AAK1; compound concentrations:100 nM and 1000 nM (sheet 'Lestaurtinib' of Supplementary Table 1),run:Lestaurtinib_02473_R1,Plate:MR010",56.2 nM
same,potency estimated from few doses,"AAK1; compound concentrations:100 nM and 1000 nM (sheet 'Lestaurtinib' of Supplementary Table 1),run:Lestaurtinib_02473_R3,Plate:MR010",40.1 nM
same,potency estimated from few doses,"AAK1; compound concentrations:100 nM and 1000 nM (sheet 'Lestaurtinib' of Supplementary Table 1),run:Lestaurtinib_02482_R1,Plate:MR011",62.4 nM
same,potency estimated from few doses,"AAK1; compound concentrations:100 nM and 1000 nM (sheet 'Lestaurtinib' of Supplementary Table 1),run:Lestaurtinib_02482_R2,Plate:MR011",81.9 nM
same,potency estimated from few doses,"AAK1; compound concentrations:100 nM and 1000 nM (sheet 'Lestaurtinib' of Supplementary Table 1),run:Lestaurtinib_02482_R3,Plate:MR011",69.5 nM
same,potency estimated from few doses,"AAK1; compound concentrations:100 nM and 1000 nM (sheet 'Lestaurtinib' of Supplementary Table 1),run:Lestaurtinib_02487_R1,Plate:MR012",45.5 nM
same,potency estimated from few doses,"AAK1; compound concentrations:100 nM and 1000 nM (sheet 'Lestaurtinib' of Supplementary Table 1),run:Lestaurtinib_02487_R2,Plate:MR012",64.8 nM
same,potency estimated from few doses,"AAK1; compound concentrations:100 nM and 1000 nM (sheet 'Lestaurtinib' of Supplementary Table 1),run:Lestaurtinib_02487_R3,Plate:MR012",70.8 nM
same,potency estimated from few doses,"AAK1; compound concentrations:100 nM and 1000 nM (sheet 'Lestaurtinib' of Supplementary Table 1),run:Lestaurtinib_02496_R1,Plate:MR013",93.7 nM
same,potency estimated from few doses,"AAK1; compound concentrations:100 nM and 1000 nM (sheet 'Lestaurtinib' of Supplementary Table 1),run:Lestaurtinib_02496_R2,Plate:MR013",80.9 nM
same,potency estimated from few doses,"AAK1; compound concentrations:100 nM and 1000 nM (sheet 'Lestaurtinib' of Supplementary Table 1),run:Lestaurtinib_02566_R1,Plate:MR014",85.4 nM
same,potency estimated from few doses,"AAK1; compound concentrations:100 nM and 1000 nM (sheet 'Lestaurtinib' of Supplementary Table 1),run:Lestaurtinib_02566_R2,Plate:MR014",74.9 nM
same,potency estimated from few doses,"AAK1; compound concentrations:100 nM and 1000 nM (sheet 'Lestaurtinib' of Supplementary Table 1),run:Lestaurtinib_02572_R1,Plate:MR015",46 nM
same,potency estimated from few doses,"AAK1; compound concentrations:100 nM and 1000 nM (sheet 'Lestaurtinib' of Supplementary Table 1),run:Lestaurtinib_02572_R2,Plate:MR015",79.8 nM
same,potency estimated from few doses,"AAK1; compound concentrations:100 nM and 1000 nM (sheet 'Lestaurtinib' of Supplementary Table 1),run:Lestaurtinib_02572_R3,Plate:MR015",95.8 nM
same,potency estimated from few doses,"AAK1; compound concentrations:100 nM and 1000 nM (sheet 'Lestaurtinib' of Supplementary Table 1),run:Lestaurtinib_02577_R1,Plate:MR016",58.2 nM
same,potency estimated from few doses,"AAK1; compound concentrations:100 nM and 1000 nM (sheet 'Lestaurtinib' of Supplementary Table 1),run:Lestaurtinib_02577_R2,Plate:MR016",52.8 nM
same,potency estimated from few doses,"AAK1; compound concentrations:100 nM and 1000 nM (sheet 'Lestaurtinib' of Supplementary Table 1),run:Lestaurtinib_02577_R3,Plate:MR016",59.6 nM
same,potency estimated from few doses,"AAK1; compound concentrations:100 nM and 1000 nM (sheet 'Lestaurtinib' of Supplementary Table 1),run:Lestaurtinib_02584_R1,Plate:MR017",83.9 nM
same,potency estimated from few doses,"AAK1; compound concentrations:100 nM and 1000 nM (sheet 'Lestaurtinib' of Supplementary Table 1),run:Lestaurtinib_02584_R2,Plate:MR017",61 nM
same,potency estimated from few doses,"AAK1; compound concentrations:100 nM and 1000 nM (sheet 'Lestaurtinib' of Supplementary Table 1),run:Lestaurtinib_02584_R3,Plate:MR017",88.2 nM
same,potency estimated from few doses,"AAK1; compound concentrations:100 nM and 1000 nM (sheet 'Lestaurtinib' of Supplementary Table 1),run:Lestaurtinib_02601_R1,Plate:MR018",68.7 nM
same,potency estimated from few doses,"AAK1; compound concentrations:100 nM and 1000 nM (sheet 'Lestaurtinib' of Supplementary Table 1),run:Lestaurtinib_02601_R3,Plate:MR018",47.3 nM
same,potency estimated from few doses,"AAK1; compound concentrations:100 nM and 1000 nM (sheet 'Lestaurtinib' of Supplementary Table 1),run:Lestaurtinib_02606_R1,Plate:MR019",69.9 nM
same,potency estimated from few doses,"AAK1; compound concentrations:100 nM and 1000 nM (sheet 'Lestaurtinib' of Supplementary Table 1),run:Lestaurtinib_02606_R2,Plate:MR019",73.7 nM
same,potency estimated from few doses,"AAK1; compound concentrations:100 nM and 1000 nM (sheet 'Lestaurtinib' of Supplementary Table 1),run:Lestaurtinib_02624_R1,Plate:MR020",52 nM
same,potency estimated from few doses,"AAK1; compound concentrations:100 nM and 1000 nM (sheet 'Lestaurtinib' of Supplementary Table 1),run:Lestaurtinib_02624_R2,Plate:MR020",66.6 nM
same,potency estimated from few doses,"AAK1; compound concentrations:100 nM and 1000 nM (sheet 'Lestaurtinib' of Supplementary Table 1),run:Lestaurtinib_02624_R3,Plate:MR020",69.8 nM
same,potency estimated from few doses,"AAK1; compound concentrations:100 nM and 1000 nM (sheet 'Lestaurtinib' of Supplementary Table 1),run:Lestaurtinib_02724_R1,Plate:MR021",69.4 nM
same,potency estimated from few doses,"AAK1; compound concentrations:100 nM and 1000 nM (sheet 'Lestaurtinib' of Supplementary Table 1),run:Lestaurtinib_02741_R2,Plate:MR023",113 nM
same,potency estimated from few doses,"AAK1; compound concentrations:100 nM and 1000 nM (sheet 'Lestaurtinib' of Supplementary Table 1),run:Lestaurtinib_02741_R3,Plate:MR023",89.7 nM
same,potency estimated from few doses,"AAK1; compound concentrations:100 nM and 1000 nM (sheet 'Lestaurtinib' of Supplementary Table 1),run:Lestaurtinib_02748_R1,Plate:MR024",64.3 nM
same,potency estimated from few doses,"AAK1; compound concentrations:100 nM and 1000 nM (sheet 'Lestaurtinib' of Supplementary Table 1),run:Lestaurtinib_02748_R2,Plate:MR024",53.8 nM
same,potency estimated from few doses,"AAK1; compound concentrations:100 nM and 1000 nM (sheet 'Lestaurtinib' of Supplementary Table 1),run:Lestaurtinib_02748_R3,Plate:MR024",68.7 nM
same,potency estimated from few doses,"AAK1; compound concentrations:100 nM and 1000 nM (sheet 'Lestaurtinib' of Supplementary Table 1),run:Lestaurtinib_02752_R1,Plate:MR025",98.6 nM
same,potency estimated from few doses,"AAK1; compound concentrations:100 nM and 1000 nM (sheet 'Lestaurtinib' of Supplementary Table 1),run:Lestaurtinib_02765_R3,Plate:MR026",84.5 nM
same,potency estimated from few doses,"AAK1; compound concentrations:100 nM and 1000 nM (sheet 'Lestaurtinib' of Supplementary Table 1),run:Lestaurtinib_02766_R1,Plate:MR027",55 nM
same,potency estimated from few doses,"AAK1; compound concentrations:100 nM and 1000 nM (sheet 'Lestaurtinib' of Supplementary Table 1),run:Lestaurtinib_02768_R3,Plate:MR028",80.1 nM
same,potency estimated from few doses,"AAK1; compound concentrations:100 nM and 1000 nM (sheet 'Lestaurtinib' of Supplementary Table 1),run:Lestaurtinib_02795_R1,Plate:MR022",81.4 nM
same,potency estimated from few doses,"AAK1; compound concentrations:100 nM and 1000 nM (sheet 'Lestaurtinib' of Supplementary Table 1),run:Lestaurtinib_02795_R3,Plate:MR022",154 nM
same,potency estimated from few doses,"AAK1; compound concentrations:100 nM and 1000 nM (sheet 'Lestaurtinib' of Supplementary Table 1),run:Lestaurtinib_02802_R1,Plate:MR029",67.9 nM
same,potency estimated from few doses,"AAK1; compound concentrations:100 nM and 1000 nM (sheet 'Lestaurtinib' of Supplementary Table 1),run:Lestaurtinib_02802_R2,Plate:MR029",50.7 nM
same,potency estimated from few doses,"AAK1; compound concentrations:100 nM and 1000 nM (sheet 'Lestaurtinib' of Supplementary Table 1),run:Lestaurtinib_02896_R1,Plate:MR030",73.7 nM
same,potency estimated from few doses,"AAK1; compound concentrations:100 nM and 1000 nM (sheet 'Lestaurtinib' of Supplementary Table 1),run:Lestaurtinib_02896_R3,Plate:MR030",71.3 nM
same,potency estimated from few doses,"AAK1; compound concentrations:100 nM and 1000 nM (sheet 'Lestaurtinib' of Supplementary Table 1),run:Lestaurtinib_03172_R2,Plate:MR031",56 nM
same,potency estimated from few doses,"AAK1; compound concentrations:100 nM and 1000 nM (sheet 'Lestaurtinib' of Supplementary Table 1),run:Lestaurtinib_03172_R3,Plate:MR031",66.8 nM
same,potency estimated from few doses,"AAK1; compound concentrations:100 nM and 1000 nM (sheet 'Lestaurtinib' of Supplementary Table 1),run:Lestaurtinib_03252_R1,Plate:MR032",96.3 nM
same,potency estimated from few doses,"AAK1; compound concentrations:100 nM and 1000 nM (sheet 'Lestaurtinib' of Supplementary Table 1),run:Lestaurtinib_03260_R1,Plate:MR033",73.1 nM
same,potency estimated from few doses,"AAK1; compound concentrations:100 nM and 1000 nM (sheet 'Lestaurtinib' of Supplementary Table 1),run:Lestaurtinib_03260_R2,Plate:MR033",77.8 nM
same,potency estimated from few doses,"AURKA; compound concentrations:100 nM and 1000 nM (sheet 'Lestaurtinib' of Supplementary Table 1),run:Lestaurtinib_02339_R1,Plate:MR001",20 nM
same,potency estimated from few doses,AURKA; [1],18 nM
same,potency estimated from few doses,AURKA; [2],18.4 nM
same,potency estimated from few doses,"AURKA; compound concentrations:100 nM and 1000 nM (sheet 'Lestaurtinib' of Supplementary Table 1),run:Lestaurtinib_02364_R2,Plate:MR002",21.3 nM
same,potency estimated from few doses,AURKA; [3],16.3 nM
same,potency estimated from few doses,AURKA; [4],18.4 nM
same,potency estimated from few doses,AURKA; [5],18.1 nM
same,potency estimated from few doses,AURKA; [6],17.5 nM
same,potency estimated from few doses,AURKA; [7],16.3 nM
same,potency estimated from few doses,AURKA; [8],18.3 nM
same,potency estimated from few doses,AURKA; [9],18.2 nM
same,potency estimated from few doses,"AURKA; compound concentrations:100 nM and 1000 nM (sheet 'Lestaurtinib' of Supplementary Table 1),run:Lestaurtinib_02422_R1,Plate:MR006",15.3 nM
same,potency estimated from few doses,AURKA; [10],7.4 nM
same,potency estimated from few doses,"AURKA; compound concentrations:100 nM and 1000 nM (sheet 'Lestaurtinib' of Supplementary Table 1),run:Lestaurtinib_02437_R1,Plate:MR007",20.9 nM
same,potency estimated from few doses,AURKA; [11],21.8 nM
same,potency estimated from few doses,"AURKA; compound concentrations:100 nM and 1000 nM (sheet 'Lestaurtinib' of Supplementary Table 1),run:Lestaurtinib_02437_R3,Plate:MR007",3.54 nM
same,potency estimated from few doses,AURKA; [12],15.4 nM
